# ± gives the standard deviation of the averaged measurements.
# Legend:
# [1] = test system: DLD1; test: cell viability (CellTiter-Glo) relative to plate median (fraction of plate median); higher = more viable cells; conditions: 5 µM; treatment time 24 h; reporter: 7TFP
# Method in brief: (§1)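 On parallel plates, a Tecan F500 reader recorded either firefly luciferase or CellTiterGlo luminescence. The plates held colorectal cancer cells stably transduced with lentiviral TCF/Wnt firefly luciferase reporters (7TFP or TCF4/Wnt), seeded in 384-well format and treated 24 h later with library compounds at a final 5 µM for 24 h. Per-well signals were normalised to the plate median (webcellHTS2, additive, no log transformation), and two independent replicates were averaged.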
# [2] = test system: HCT116; test: as above; conditions: 5 µM; treatment time 24 h; reporter: TCF4/Wnt
# Method in brief: as §1
# [3] = test system: SW480; test: as above; conditions: 5 µM; treatment time 24 h; reporter: 7TFP
# Method in brief: as §1
# [4] = test system: DLD1; test: TCF/Wnt firefly luciferase reporter signal relative to plate median (fraction of plate median); higher = higher Wnt reporter signal; conditions: 5 µM; treatment time 24 h; reporter: 7TFP
# Method in brief: as §1
# [5] = test system: SW480; test: as above; conditions: 5 µM; treatment time 24 h; reporter: 7TFP
# Method in brief: as §1
Compound,cell viability [1],cell viability [2],cell viability [3],TCF/Wnt firefly luciferase reporter signal [4],TCF/Wnt firefly luciferase reporter signal [5]
Cc1cnc(NC(=O)C2=C(O)c3ccccc3S(=O)(=O)N2C)s1,1.01 ± 0.04,1.05 ± 0.078,0.995 ± 0.079,1.02 ± 0.031,1.03 ± 0.044
C[C@H](CS)C(=O)N1CCC[C@H]1C(=O)O,1.04 ± 0.097,1.02 ± 0.1,1.09 ± 0.014,1.04 ± 0.042,1.06 ± 0.021
CC[N+](C)(C)c1cccc(O)c1,0.956 ± 0.091,0.984 ± 0.013,0.908 ± 0.041,0.92 ± 0.14,0.915 ± 0.044
C=C[C@@H](C1=CC(=O)C(OC)=C(OC)C1=O)c1ccccc1,0.903 ± 0.0057,0.856 ± 0.11,1.08 ± 0.014,0.712 ± 0.033,0.907 ± 0.023
Cc1c(Nc2ncccc2C(=O)O)cccc1C(F)(F)F,0.977 ± 0.016,1.1 ± 0.11,1.04 ± 0.042,1.11 ± 0.057,0.948 ± 0.14
CC(=O)OC(C)C[N+](C)(C)C (stereo not given),0.968 ± 0.1,1.03 ± 0.08,0.997 ± 0.019,1.01 ± 0.071,1.01 ± 0.021
COc1ccc(C2CNC(=O)C2)cc1OC1CCCC1 (stereo not given),0.992 ± 0.011,0.989 ± 0.059,0.968 ± 0.0099,1.04 ± 0.18,1.06 ± 0.021
COc1cccc(/C=C/C(=O)O)c1C(C)C,0.981 ± 0.042,1.03 ± 0.093,1 ± 0.041,1.12 ± 0.26,1.03 ± 0.17
N=C(N)NCCCCN,1 ± 0.054,1.15 ± 0.014,1.02 ± 0.058,1.02 ± 0.04,1.09 ± 0.071
C=C(CC)C(=O)c1ccc(OCC(=O)O)c(Cl)c1Cl,1.01 ± 0.046,1.01 ± 0.046,1.03 ± 0.05,1.11 ± 0.11,1.095 ± 0.0071
CCCc1cc(C(N)=S)ccn1,0.972 ± 0.022,1.05 ± 0.021,0.976 ± 0.063,1.015 ± 0.0071,1.04 ± 0.021
O=C(OC[C@H]1O[C@@H](OC(=O)c2cc(O)c(O)c(OC(=O)c3cc(O)c(O)c(O)c3)c2)[C@H](OC(=O)c2cc(O)c(O)c(OC(=O)c3cc(O)c(O)c(O)c3)c2)[C@@H](OC(=O)c2cc(O)c(O)c(OC(=O)c3cc(O)c(O)c(O)c3)c2)[C@@H]1OC(=O)c1cc(O)c(O)c(OC(=O)c2cc(O)c(O)c(O)c2)c1)c1cc(O)c(O)c(OC(=O)c2cc(O)c(O)c(O)c2)c1,1.025 ± 0.0071,0.915 ± 0.04,1 ± 0.05,0.794 ± 0.055,0.913 ± 0.047
OC[C@H]1O[C@@H](O[C@@H]2[C@@H](CO)OC(O)(CO)[C@H]2O)[C@H](O)[C@@H](O)[C@H]1O (mixture of isomers),0.999 ± 0.0014,0.99 ± 0.028,0.984 ± 0.0028,1.07 ± 0.18,1.02 ± 0.034
CC(=O)Nc1ccc(O)cc1,0.935 ± 0.028,0.948 ± 0.14,0.996 ± 0.02,0.923 ± 0.12,1.05 ± 0.071
CC1(C)O[C@@H]2C[C@H]3[C@@H]4C[C@H](F)C5=CC(=O)C=C[C@]5(C)[C@H]4[C@@H](O)C[C@]3(C)[C@]2(C(=O)CO)O1,0.996 ± 0.0057,1.03 ± 0.055,0.978 ± 0.0042,0.928 ± 0.0085,1.03 ± 0.067
CC(=O)c1cc2c(cc1O)OC(C)(C)C=C2,1.09 ± 0.099,1 ± 0.011,1.03 ± 0.014,0.99 ± 0.057,1.01 ± 0.023
C[C@]12CC[C@@H]3c4ccc(O)cc4CC[C@H]3[C@@H]1CC[C@@H]2OC(=O)CCC1CCCC1,0.957 ± 0.044,1.01 ± 0.065,0.967 ± 0.04,1.17 ± 0.021,1.11
Oc1ccc(OCc2ccccc2)cc1,1.07 ± 0.05,0.975 ± 0.078,0.982 ± 0.017,1 ± 0.17,0.754 ± 0.05
CS(=O)(=O)c1ccc([C@@H](O)[C@@H](CO)NC(=O)C(Cl)Cl)cc1,0.914 ± 0.055,0.958 ± 0.06,0.925 ± 0.014,0.982 ± 0.018,0.814 ± 0.058
CS(=O)(=O)Nc1ccc([N+](=O)[O-])cc1Oc1ccccc1,1.02 ± 0.021,0.967 ± 0.089,0.978 ± 0.018,1.01 ± 0.022,0.981 ± 0.028
C[N+](C)(C)CC(O)CC(=O)[O-] (stereo not given),0.976 ± 0.03,1.07 ± 0.14,0.9395 ± 0.00071,1.14 ± 0.014,0.902 ± 0.1
CC(C)NNC(=O)c1ccncc1,1.02 ± 0.029,0.992 ± 0.054,1 ± 0.083,1.07 ± 0.042,1.01 ± 0.021
CC(C)[C@H](NC(=O)[C@H](Cc1ccc(O)cc1)NC(=O)[C@@H](NC(=O)C(F)(F)F)C(C)C)C(=O)O,0.957 ± 0.028,0.94 ± 0.021,0.969 ± 0.025,0.842 ± 0.12,0.845 ± 0.035
C[C@@H]1C[C@H]2[C@@H]3CCC4=CC(=O)C=C[C@]4(C)[C@@]3(F)[C@@H](O)C[C@]2(C)[C@@]1(O)C(=O)COP(=O)(O)O,1.03 ± 0.052,1.02 ± 0.075,1.01 ± 0.093,0.954 ± 0.065,0.906 ± 0.0014
COc1ccc(-c2coc3c(O)c(OC)ccc3c2=O)cc1,0.969 ± 0.073,0.984 ± 0.08,0.99 ± 0.014,1 ± 0.12,1.01 ± 0.095
CCn1cc(C(=O)O)c(=O)c2cc(F)c(N3CCNC(C)C3)c(F)c21 (stereo not given),0.971 ± 0.056,1.05 ± 0.057,0.98 ± 0.012,1.13 ± 0.057,0.997 ± 0.061
FC(F)(F)C(Cl)Br (stereo not given),0.964 ± 0.035,0.898 ± 0.011,0.9715 ± 0.0035,1.02 ± 0.028,1.1 ± 0.092
CC(=O)OCC(COC(C)=O)OC(C)=O,0.905 ± 0.08,0.962 ± 0.082,0.948 ± 0.0099,0.929 ± 0.079,1 ± 0.011
CC1=Nc2ccc(Cl)cc2S(=O)(=O)N1,0.946 ± 0.016,1.06 ± 0.12,0.975 ± 0.05,1.135 ± 0.0071,0.86 ± 0.14
CC1=C(C(=O)O)N2C(=O)[C@@H](NC(=O)[C@H](N)C3=CCC=CC3)[C@H]2SC1,0.978 ± 0.073,0.958 ± 0.018,0.948 ± 0.021,1.01 ± 0.09,1.02 ± 0.021
